# A selection: hits, their analogues and other compounds. The true share with any hit is near 1.2%.
# MmCpn inh – blocks the Methanococcus maripaludis chaperonin Mm-Cpn; purified Mm-Cpn ATPase, ADP Transcreener TR-FRET; Potency, µM (top dose mostly 76.9 µM), for the others: top-dose activity, negative = inhibition, most hits filed as inhibitors; AID 504842; actives 0.031% (n = 330,000); also: potency is read from the fitted curve at half-maximal effect; % is scaled to controls: 0 for no effect and ±100 for the full control effect; nearly all actives have a fitted effect of over 80% in size
#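 Eu-cryptate anti-ADP/ADP-d2 competition gives a ratio inversely related to ADP. Enzyme at 25 nM was pre-exposed to compound for 10 min, then given 10 uM ATP for 30 min, 37°C throughout.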
# gsp antagonist – gsp mutant antagonism. gsp-mutant cells, cAMP HTRF, 30 min. Potency, µM (doses to about 76.9 µM), for inactives: at the top dose activity change, negative = inhibition, hits mostly inhibitors. actives 0.4% (n = 340,000). AID 624288; calls by dose curve; cell line not stated here;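 also: intracellular cAMP measured with PDE inhibitor Ro 20-1724 present during compound exposure; potency is read from the fitted curve at half-maximal effect; % is scaled to controls: 0 for no effect and ±100 for the full control effect; nearly all actives have a fitted effect of over 65% in size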
#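 Measurement of cellular cAMP by homogeneous time-resolved fluorescence following a 30 min compound exposure at 37C. The PDE inhibitor […] was present throughout; the assay buffer was DPBS with 0.05% BSA and 0.005% Tween 20.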
# RXFP1 antagonist – antagonists of human relaxin receptor RXFP1; activity change, negative = inhibition, % at 57.5 µM; actives 0.59% (n = 350,000); HEK293-RXFP1, relaxin-stimulated cAMP HTRF, 30 min; active compounds read low;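 active = activity change of -60% or lower, but not beyond a set lower limit; inconclusive = change between -60% and -40%, or beyond the set limit; inactive = change above -40%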; also: % is scaled to controls: 0 for no effect and ±100 for the full control effect
# Target sequence (Q9HBX9 whole entry, looked up): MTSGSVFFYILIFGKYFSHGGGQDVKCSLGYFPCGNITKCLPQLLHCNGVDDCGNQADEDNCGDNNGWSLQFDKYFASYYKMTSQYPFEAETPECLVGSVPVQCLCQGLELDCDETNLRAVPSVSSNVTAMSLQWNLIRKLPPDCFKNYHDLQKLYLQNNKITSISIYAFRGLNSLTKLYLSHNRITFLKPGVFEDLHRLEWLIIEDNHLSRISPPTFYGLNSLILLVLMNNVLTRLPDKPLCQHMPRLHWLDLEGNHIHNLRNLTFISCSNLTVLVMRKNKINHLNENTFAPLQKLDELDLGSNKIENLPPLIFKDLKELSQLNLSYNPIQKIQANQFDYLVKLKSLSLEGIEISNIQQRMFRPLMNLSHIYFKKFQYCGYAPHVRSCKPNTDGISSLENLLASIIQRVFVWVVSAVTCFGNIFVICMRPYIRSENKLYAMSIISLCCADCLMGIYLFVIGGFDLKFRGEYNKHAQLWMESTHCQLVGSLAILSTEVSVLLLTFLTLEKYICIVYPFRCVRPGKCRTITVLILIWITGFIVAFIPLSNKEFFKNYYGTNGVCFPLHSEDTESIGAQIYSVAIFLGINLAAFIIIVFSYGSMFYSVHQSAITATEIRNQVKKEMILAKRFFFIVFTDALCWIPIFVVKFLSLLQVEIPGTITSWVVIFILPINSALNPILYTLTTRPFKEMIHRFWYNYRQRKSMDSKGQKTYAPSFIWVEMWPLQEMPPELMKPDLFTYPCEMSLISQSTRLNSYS
# CCT modulator – changes cytosolic chaperonin activity; actives 0.3% (n = 360,000); activity change, % (test concentration not listed), hits read low; purified chaperonin ATPase assay, HTRF ADP detection, 30 min; in the data active = activity change below about -30%; also: % is scaled to controls: 0 for no effect and ±100 for the full control effect
#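 Nucleotide hydrolysis assay: TRiC at 20–40 nM final (set by batch activity) with 10 uM ATP, 30 min at 37 °C, in presence of 76 uM compound. Detection by competitive ADP HTRF, 30 min ambient.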
# RXFP1 agonist – agonists of human relaxin receptor RXFP1; actives 0.3% (n = 370,000); Q9HBX9; HEK293T-RXFP1 cAMP TR-FRET, 30 min; response scale: percent of porcine relaxin response, buffer zero; AID 2676; Potency, µM (highest dose often 57.5 µM), inactives show at the top dose activation, most hits filed as activators; also: potency is read from the fitted curve at half-maximal effect; % is scaled to controls: 0 for no effect and ±100 for the full control effect; nearly all actives have a fitted effect of over 60% in size
#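 Agonist response is measured as cAMP accumulation in an RXFP1-transfected HEK293T line under PDE4 inhibition. Values are scaled between buffer-only and 29 nM porcine relaxin, and EC50s come from standard Hill equation fits.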
# gsp ag – activates gsp, the McCune-Albright syndrome mutation. gsp mutant cells, cAMP HTRF, 30 min. Potency, µM (highest dose often 76.9 µM), for the others: at the highest dose activation (cAMP increase), usual class: activators. actives 0.13% (n = 340,000). AID 624287; active = well fitted activation curve with a large enough effect; inconclusive = small, poorly fitted or top-dose-only effect, or another doubt; inactive = no such curve, though single readings can be large or run the other way; cell line not stated here;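 also: phosphodiesterase inhibitor Ro 20-1724 added with compounds to block cAMP breakdown; potency is read from the fitted curve at half-maximal effect; nearly all actives have a fitted effect of over 60% in size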
#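 Cells in DMEM/10% FBS with G418 were pretreated with compounds in DMSO plus […] (300 uM stock) for 30 min at 37C. cAMP was measured by HTRF (cAMP-d2 plus anti-cAMP antibody-K) after 30 min at room temperature.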
# Active calls of the source: *; ? = inconclusive; . = no result given; [ ] = another dose, or the depositor's remark. Unless noted, calls follow the shape of the dose curve; as a rule, active = well fitted curve in the direction sought with a large enough effect; inconclusive = small, poorly fitted or top-dose-only effect, or another doubt; inactive = no such curve, though single readings can be large; an effect the other way counts as inactive or inconclusive.
SMILES,MmCpn inh,gsp antagonist,RXFP1 antagonist,CCT modulator,RXFP1 agonist,gsp ag
Cc1ccc(-c2onc(C)c2C)cc1S(=O)(=O)NC1CCC(C)CC1 (stereo not given),.,.,1,.,4%,.
CCCN(CCC)C(=O)CSc1nc2c(sc(=S)n2-c2ccc(OCC)cc2)c(=O)[nH]1,1%,14µM*,-24,-6,1%,9%[15.4 µM]
Cc1ccc(C(=O)NCCNc2nc3cc(C)c(C)cc3cc2C)cc1,-1%,3%,-9,-2,-1%,22µM*
Cc1cccc(C)c1OCC(=O)Nc1ccccc1C(F)(F)F,1%,-5%,1,-38*,1%,-33%
NC(=S)N/N=C/c1ccc(/C=N/NC(N)=S)cc1,0%,5%,-5,0,-1%,-3%
Cc1cc(NC(=O)CSc2ccc3nnc(-c4ccccn4)n3n2)no1,-4%,6%,.,0,11%,6.3µM*
Cc1ccc(/C=N/N2CCN(C3c4ccccc4-c4ccccc43)CC2)s1,0%,8%,20,-56*,0%,9%
COc1ccc(OCC(=O)Nc2ccc(C(=O)OCc3cc(=O)n4nc(C)sc4n3)cc2)cc1,.,.,6,.,2%,.
Cc1cccnc1NC(=O)c1cccc(S(=O)(=O)N2CCN(c3ccccc3)CC2)c1,1%,-5%,-12,-2,0%,-1%[15.4 µM]
Cc1ccc(-c2c(C(=O)Nc3ccccc3C)c(C)[nH]c(=S)c2C#N)o1,-2%,18%,-2,-2,28µM*,13%[15.4 µM]
COc1ccc(CCNC(=O)C2CCC(=O)N(C3CCCCCC3)C2)cc1 (stereo not given),3%,50µM*,1,1,-2%,?
COc1ccc2c(-c3ccc(OCCN4CCCCC4)cc3)c(-c3ccccc3OC)sc2c1,-28%,8%,.,0,.,.
COc1cc(C(=O)NC(=S)Nc2ccc(Cc3ccncc3)cc2)cc(OC)c1OC,-1%,32µM*,-1,0,-3%,-71%
COc1ccc(/C=C2/SC(=O)N(CCNC(=O)C3COc4ccccc4O3)C2=O)cc1 (stereo not given),1%,?,-17,3,1%,-11%
Cn1cnc(S(=O)(=O)N2CCN(c3ccc(Cl)cc3)CC2)c1,1%,10%,-2,-1,1%,-8%
O=C(c1ccncc1)N1CCN(C2CCC(c3ccccc3)CC2)CC1 (stereo not given),-4%,6%,-64*,1,0%,-12%
Brc1cc(Br)c2nc(-c3ccc(N4CCOCC4)cc3)ccc2c1,-24%,11µM*,7,-2,?,?
COc1ccccc1CNC(=O)Cn1c(=O)oc2cc(S(=O)(=O)NCc3ccccc3)ccc21,.,.,-20,.,-1%,.
CCOC(=O)C1CCCN(C(=O)c2ccc(C)c(NC(=O)C3=C(C)OCCS3)c2)C1 (stereo not given),0%,13%,0,-66*,-2%,?
COc1ccc(C(=O)/C=C2/Sc3cc4c(cc3N2C)OCO4)cc1,1%,2%,4,-1,?,?
COc1ccc(C)cc1NC(=O)CCS(=O)(=O)c1cc2c3c(c1)CCN3C(=O)CC2,.,.,.,.,-1%,.
O=C(NCC1CC1(Cl)Cl)Nc1ccc(Cl)c(Cl)c1 (stereo not given),4%,?,-67*,1,-3%,-7%
COC(=O)N/N=C/c1cccc(OCCSc2ccc(Cl)cc2)c1,0%,-35%,-62*,2,2%,3%[15.4 µM]
O=C(CSC1=Nc2ccccc2N=C(c2ccc(F)cc2)C1)Nc1ccc(Cl)cc1,.,.,.,.,2%,.
O=C(Nc1cccc(Br)c1)c1ccc(Cl)c(S(=O)(=O)N2CCOCC2)c1,-1%,40µM*,-29,0,0%,-12%
SMILES,MmCpn inh,gsp antagonist,RXFP1 antagonist,CCT modulator,RXFP1 agonist,gsp ag
CCOC(=O)c1[nH]c2c(c1Cc1ccccc1)C(=O)CC(c1ccc(C(C)(C)C)cc1)C2 (stereo not given),.,.,-64*,.,-1%,.
Cc1ccc2[nH]c(=O)c(CN(Cc3cccs3)Cc3nnnn3Cc3ccccc3)cc2c1,-2%,-17%,-16,-3,4%,-13%
Cc1ccc(S(=O)(=O)N2CCCc3cc(NS(=O)(=O)c4cc(F)ccc4F)ccc32)cc1,.,.,-3,.,1%,.
CCCCC[C@H](O)C=C[C@H]1[C@H](O)CC(=O)[C@H]1CC=CCCCC(=O)O,.,.,3,.,.,.
O=C(NCCCN1CCCC1)[C@H](CSCc1ccccc1)N1Cc2ccccc2C1=O,-4%,11%,-60*,0,1%,5%[15.4 µM]
COc1ccccc1NS(=O)(=O)c1cc(C)ccc1C,1%,6.3µM*,-11,1,-1%,-21%
Cc1oc(-c2ccccc2F)nc1CN1CCC(C(=O)NCCC2=CCCCC2)CC1,0%,-4%,-11,-52*,1%,-67%
CC(C)(C)c1cc(-c2csc(Nc3ccccc3)[n+]2Cc2ccc(C(=O)O)cc2)cc(C(C)(C)C)c1O,-5%,32µM*,-29,-3,2%,8%[15.4 µM]
Cc1ccc(Cn2cc(CCC(=O)NC3CCC(C)CC3)c3ccccc32)cc1 (stereo not given),.,.,-15,.,6%,.
CCOC(=O)c1cc(-c2cccnc2)nn1-c1ccccc1,1%,-4%,-30,1,0%,-7%[15.4 µM]
O=C(c1ccccc1)c1ccc(N2CCN(C(=O)c3cccc(F)c3F)CC2)c(F)c1,-4%,40µM*,-11,2,-2%,?
Cc1ccc(NC(=S)N/N=C2/CCCCc3ccccc32)cc1,1%,?,-61*,1,-1%,-15%
Cn1c(=O)c(C(=O)NNC(=O)c2ccccc2Cl)c(O)c2ccccc21,-1%,-17%,-66*,-1,2%,-25%
CCOc1ccc(NC(=O)CN(C)C(=O)CCCNC(=O)c2ccc(Cl)cc2)cc1OCC,.,.,-3,-3,.,-19%
Cc1cc(C)cc(C(=O)NCCn2cc(SCC(=O)N3CCOCC3)c3ccccc32)c1,2%,-9%,-4,-32*,0%,-41%
O=C(CN1C(=O)C2(SCC(=O)N2c2cccc(F)c2)c2ccccc21)NCCc1ccccc1 (stereo not given),.,.,.,.,0%,.
CCOC(=O)N1CCN(C(=O)c2cc(COc3ccc(OC)cc3Cl)on2)CC1,0%,35µM*,-4,-1,0%,-2%
CCOc1c(N2CCOCC2)cnn(C)c1=O,.,.,-12,.,.,.
O=C(c1ccc2c(c1)OCO2)N1CCC2(CC1)Oc1ccc(F)cc1C(=O)C21CC(c2cccnc2)=NO1 (stereo not given),2%,35µM*,.,1,0%,.
O=C(CSc1nc2ccc([N+](=O)[O-])cc2[nH]1)NC1CCCCCC1,0%,40µM*,-17,0,1%,12%[15.4 µM]
COc1ccc(N(CC(=O)NCCOc2ccccc2)S(=O)(=O)c2ccc(C)cc2)cc1,-2%,-14%,-62*,-1,-2%,14%

# Bioassay records: PubChem BioAssay, National Center for Advancing Translational Sciences (NCATS)
